From PubChem BioAssay (NCATS) come the findings set out here.

Experiment [1] deals with Aldehyde dehydrogenase, mitochondrial (Homo sapiens) (UniProt P05091). Put plainly: qHTS for Inhibitors of the Aldehyde Dehydrogenase Family (ALDH2) Primary screen (AID 2061308). Also: nearly all actives have a fitted effect of over 55% in size. On the technique in general: Quantitative high-throughput screening tests each substance at several concentrations.
Experiment [2] has as its target Retinaldehyde dehydrogenase 3 (Homo sapiens) (UniProt P47895). Briefly: qHTS for Inhibitors of the Aldehyde Dehydrogenase Family (ALDH1A3) Primary screen (AID 2061315).

Results filed as inconclusive are left out. Where a call stands in place of a potency, no number is given. The source made the active and inactive calls. Calls follow the shape of the dose curve; as a rule, active = well fitted curve in the direction sought with a large enough effect; inconclusive = small, poorly fitted or top-dose-only effect, or another doubt; inactive = no such curve, though single readings can be large; an effect the other way counts as inactive or inconclusive.

`Cc1ccc(C(=O)NC(c2ccco2)c2cc(Cl)c3cccnc3c2O)cc1` (stereo not given): the Potency entry in experiment [1] and in experiment [2] was “inactive” each time.

For `Cc1ccc(OCCn2c(CCNC(=O)Cc3ccc(F)cc3F)nc3ccccc32)cc1`, the Potency result in experiment [1] and in experiment [2] was “inactive” throughout.

For `COc1cccc(C2c3c(ncn(-c4cccc(Br)c4)c3=N)Oc3ccc4ccccc4c32)c1` (stereo not given), the Potency entry in experiment [1] and in experiment [2] was “inactive” each time.

Turning to `Cc1cc2c(s1)c1cnn(Cc3cc(F)c(F)c(F)c3F)c(=O)c1n2C`, the Potency result in experiment [1] and in experiment [2] was “inactive” throughout.

For the compound `O=C1CCCC2=C1C(c1[nH]ncc1Cl)N=C(Nc1nc3cc(F)ccc3o1)N2` (stereo not given), the Potency result in experiment [1] and in experiment [2] was “inactive” throughout.

For `O=S(=O)(c1ccc2c(c1)OCCO2)N1CCN(S(=O)(=O)c2cccc[n+]2[O-])CC1`, the Potency entry in experiment [1] and in experiment [2] was “inactive” in each case.

Regarding `OCc1ccc(-c2ccc3ncnc(NCc4ncc[nH]4)c3c2)o1`, the Potency entry in experiment [1] and in experiment [2] was “inactive” throughout.

In the case of `Cc1ccc(S(=O)(=O)Nc2ccccc2C(=O)Nc2nc(-c3ccc(Cl)cc3)cs2)cc1`, the Potency result in experiment [1] and in experiment [2] was “inactive” in each case.

Take `C[C@H]1CC[C@@]2(OC1)O[C@H]1CC3[C@@H]4CC[C@@H]5C[C@@H](O[C@@H]6O[C@H](CO)[C@@H](O[C@@H]7O[C@H](CO[C@@H]8OC[C@@H](O)[C@H](O)[C@H]8O)[C@@H](O[C@@H]8O[C@H](CO)[C@H](O)[C@H](O)[C@H]8O)[C@H](O)[C@H]7O)[C@H](O)[C@H]6O)CC[C@]5(C)C4CC[C@]3(C)[C@H]1[C@@H]2C` (stereo not given in full): the Potency result in experiment [1] and in experiment [2] was “inactive” in each case.

On to `COc1ccc(NC(=O)c2cnn3c(C)cc(C)nc23)cc1Cl`, for which the Potency result in experiment [1] and in experiment [2] was “inactive” in each case.

Take `Cc1nc(NCc2ccccc2)c2nc(-c3ccccc3)n(CCN3CCCCC3)c2n1`: the Potency result in experiment [1] and in experiment [2] was “inactive” throughout.

For `Cc1cc(C=CC#N)cc(C)c1Nc1nc(Nc2ccc3c(c2)OCO3)c2[nH]cnc2n1`, the Potency result in experiment [1] and in experiment [2] was “inactive” in each case.

For the compound `O=c1[nH]c(CCl)nc2sc3c(c12)CCC3`, the Potency entry in experiment [1] and in experiment [2] was “inactive” in each case.

On to `COc1ccc(Br)cc1S(=O)(=O)N1CCN(S(=O)(=O)c2ccc3c(c2)OCCO3)CC1`, for which the Potency entry in experiment [1] and in experiment [2] was “inactive” throughout.

On to `O=C1CCc2cc(S(=O)(=O)Nc3cccc(Cl)c3)ccc2N1`, for which the Potency entry in experiment [1] and in experiment [2] was “inactive” in each case.

With `CC(O)C(O)/C=C/C=C/C(=O)O[C@@H]1C=C(C(=O)O)[C@](O)(CO)[C@@]2(C)CCCC(C)(C)[C@H]12` (stereo not given in full), the Potency entry in experiment [1] and in experiment [2] was “inactive” in each case.

For the compound `CCCn1c(C)nc2c(Nc3ccccc3)nc(C)nc21`, the Potency entry in experiment [1] and in experiment [2] was “inactive” each time.

For `CCCn1c(-c2ccc(F)cc2)nc2c(N3CCN(CCC(=O)OCC)CC3)nc(C)nc21`, the Potency result in experiment [1] and in experiment [2] was “inactive” in each case.

In the case of `COc1ccc(Nc2nc(C#N)nc(NC3CCCC3)n2)cc1`, the Potency result in experiment [1] and in experiment [2] was “inactive” each time.

Take `CC(C)(N)C(=O)Nc1ccc(Cl)cc1C(=O)c1ccc[nH]1`: the Potency result in experiment [1] and in experiment [2] was “inactive” each time.

`Cc1cc(-c2nnc3n2CCCCCCC3)c(C)n1-c1ccccc1`: the Potency entry in experiment [1] and in experiment [2] was “inactive” in each case.

Take `CC1=CC(=O)C2C(C)(C)CCC[C@]2(C)[C@H]1CC[C@H](C)CC(=O)O` (stereo not given in full): the Potency entry in experiment [1] and in experiment [2] was “inactive” in each case.

For the compound `N#Cc1cccc(NS(=O)(=O)c2ccc3c(c2)CCC(=O)N3)c1`, the Potency entry in experiment [1] and in experiment [2] was “inactive” throughout.

In the case of `Cc1noc(C)c1-c1ccc2ncnc(NCc3cc(F)cc(F)c3)c2c1`, the Potency result in experiment [1] and in experiment [2] was “inactive” in each case.

Take `Cc1cc(-c2ccccc2)nc2c(C(=O)Nc3ccc(Cl)c(Cl)c3)cnn12`: the Potency result in experiment [1] and in experiment [2] was “inactive” throughout.

Consider `CC1=C(C(=O)Nc2ccc(C)cc2)C(c2ccccc2Br)N=C(Nc2nc3ccccc3o2)N1` (stereo not given), for which the Potency result in experiment [1] and in experiment [2] was “inactive” throughout.

`COc1ccc(C2c3c(n(CCCc4ccccc4)cnc3=N)Oc3ccc4ccccc4c32)cc1OC` (stereo not given): the Potency result in experiment [1] and in experiment [2] was “inactive” throughout.

Turning to `COc1cc(OC)cc(-c2nnc3n2N=C(c2ccccc2OC)CS3)c1`, the Potency result in experiment [1] and in experiment [2] was “inactive” throughout.

`COc1cccc(C2c3c(ncn(-c4ccc(C(C)(C)C)cc4)c3=N)Oc3ccc4ccccc4c32)c1` (stereo not given): the Potency entry in experiment [1] and in experiment [2] was “inactive” in each case.

In the case of `Cc1ccc(C(=O)NC2CCN(C#N)CC2)cc1`, the Potency result in experiment [1] and in experiment [2] was “inactive” throughout.

Take `Cc1cc(C)nc(NC(=S)N2CCN(c3nc4ccccc4o3)CC2)c1`: the Potency entry in experiment [1] and in experiment [2] was “inactive” in each case.

In the case of `Cc1ccc(-c2ccc(CNc3nc(-c4ccccc4C(C)C)ncc3F)cc2)cn1`, the Potency entry in experiment [1] and in experiment [2] was “inactive” throughout.

Regarding `Cc1nnc(-c2cnn(C)c2N)n1CCCn1cccc1`, the Potency result in experiment [1] and in experiment [2] was “inactive” throughout.

Turning to `CC(C)=CCC[C@](C)(O[C@@H]1O[C@H](CO[C@@H]2O[C@@H](CO)[C@H](O)[C@H]2O)[C@@H](O)[C@H](O)[C@H]1O)[C@H]1CC[C@]2(C)[C@@H]1[C@H](O)C[C@@H]1[C@@]3(C)CC[C@H](O[C@@H]4O[C@H](CO)[C@@H](O)[C@H](O)[C@H]4O[C@@H]4O[C@H](CO)[C@@H](O)[C@H](O)[C@H]4O)C(C)(C)[C@@H]3CC[C@]12C`, the Potency entry in experiment [1] and in experiment [2] was “inactive” in each case.

On to `O=C(NCc1ccc(F)cc1)n1cc(P(=S)(c2ccccc2)c2ccccc2)c2ccccc21`, for which the Potency entry in experiment [1] and in experiment [2] was “inactive” each time.

On to `O=S1(=O)N=C(OCc2ccccc2)c2ccccc21`, for which the Potency result in experiment [1] and in experiment [2] was “inactive” throughout.

For `N#Cc1nc(Nc2ccc(C(F)(F)F)cc2)nc(NC2CCCC2)n1`, the Potency entry in experiment [1] and in experiment [2] was “inactive” in each case.

Turning to `COc1cc2nc(N3CCN(C(=O)c4ccco4)C4CCCCC43)nc(N)c2cc1OC` (stereo not given), the Potency entry in experiment [1] and in experiment [2] was “inactive” in each case.

Take `CC(C)CN1CCN(C(=O)COC(=O)c2ccc(S(C)(=O)=O)c([N+](=O)[O-])c2)CC1`: the Potency entry in experiment [1] and in experiment [2] was “inactive” in each case.

On to `O=C1CCCC2=C1C(c1[nH]ncc1Cl)N=C(Nc1cccnc1)N2` (stereo not given), for which the Potency entry in experiment [1] and in experiment [2] was “inactive” each time.
